The text below walks through data of PubChem BioAssay (NCATS).

Results filed as inconclusive are left out. Activity calls are given as the source filed them. Unless noted, calls come from the whole dose curve; as a rule, active = well fitted curve in the direction sought with a large enough effect; inconclusive = small, poorly fitted or top-dose-only effect, or another doubt; inactive = no such curve, though single readings can be large; an effect the other way counts as inactive or inconclusive.

Test [1] addresses Calcium and integrin-binding protein 1 (Homo sapiens) (UniProt Q99828). As to the kind of experiment: Primary qHTS for Identification of Calcium Integrin Binding Protein 1 (CIB1) Competitor (AID 1508620).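 Note: GST tagged CIB1 binding a fluorescein labelled alphaIIb integrin peptide tracer; top concentration of the series differs between compounds.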 An outline of the steps: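 Fluorescence polarization competition: CIB1-GST (1 uM final) preincubated with compound 15 min at room temperature, then FITC-labeled alphaIIb peptide (100 nM final) added for another 15 min. Polarization read at Ex 480/Em 540.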
Background: qHTS replaces the single test concentration by a dilution series.

A short description of test [2]: Primary qHTS for small molecule stabilizers of the endoplasmic reticulum resident proteome: Secreted ER Calcium Modulated Protein (SERCaMP) assay (AID 1508630). In a few lines: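 GLuc-SERCaMP-expressing SH-SY5Y cells, pretreated 16 h with compound, are challenged with thapsigargin to empty ER calcium stores; after 4 h, coelenterazine is added directly to the medium and luminescence is imaged.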

The nature of test [3]: A High-Content qHTS Against Drug Library for the Identification of Small Molecules that Inhibit DYT1 Early Onset Primary Dystonia-Associated Cell Pathology (AID 1645839; calls by dose curve; note: series mostly up to about 46 µM). An outline of the steps:
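Readout: %pathology, the punctate EGFP-TorsinA distribution from imaging, as the primary channel and cell count as the toxicity counterscreen. HEK293 Flp-In cells expressing delE TorsinA were induced with tetracycline and treated with compound for 48 h.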

Test [4] addresses Cytochrome P450 2D6 (Homo sapiens) (UniProt P10635). The experiment in a line: Cytochrome P450 family 2 subfamily D member 6 (CYP2D6) small molecule antagonists: luciferase biochemical (cell-free) qHTS assay (AID 1645840; active = well fitted curve in the direction sought with a large enough effect in the repeat runs; an effect the other way counts as inactive or inconclusive; note: nearly all actives have a fitted effect of over 55% in size; note: potency is the fitted concentration of half-maximal effect). In a few lines: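 P450-Glo luminescent screen: recombinant CYP2D6 enzyme–proluciferin substrate mix preincubated with compound 10 min at room temperature, then NADPH regeneration added for 1 h at room temperature. Detection reagent added for 20 min; luciferin light read as relative luminescence units.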

The target in test [5] is Cytochrome P450 2C9 (Homo sapiens) (UniProt P11712). As to the kind of experiment: Cytochrome P450 family 2 subfamily C member 9 (CYP2C9) small molecule antagonists: luciferase biochemical (cell-free) qHTS assay (AID 1645842; active = well fitted curve in the direction sought with a large enough effect in the repeat runs; an effect the other way counts as inactive or inconclusive; note: nearly all actives have a fitted effect of over 55% in size; note: potency is the fitted concentration of half-maximal effect). In a few lines:
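Luminescence, after 20 min with luciferin detection reagent, reflected CYP2C9 turnover during a 1 h NADPH-driven reaction at 37C. Enzyme-substrate mix contained 0.4% bovine serum albumin and was preincubated with compound 10 min at room temperature.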

Test [6] has as its target Cytochrome P450 3A4 (Homo sapiens) (UniProt P08684). The experiment in a line: Cytochrome P450 family 3 subfamily A member 4 (CYP3A4) small molecule antagonists: luciferase qHTS assay (AID 1645841; active = well fitted curve in the direction sought with a large enough effect in the repeat runs; an effect the other way counts as inactive or inconclusive; note: nearly all actives have a fitted effect of over 45% in size). In a few lines: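 P450-Glo CYP3A4 enzyme with proluciferin substrate was preincubated with DMSO-dissolved compounds for 10 min at room temperature. NADPH regeneration solution started a 1 h reaction. Detection reagent stopped it, and luminescence was read after 20 min.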

Cytochrome P450 2C9 (Homo sapiens), sequence (P11712 whole entry, looked up): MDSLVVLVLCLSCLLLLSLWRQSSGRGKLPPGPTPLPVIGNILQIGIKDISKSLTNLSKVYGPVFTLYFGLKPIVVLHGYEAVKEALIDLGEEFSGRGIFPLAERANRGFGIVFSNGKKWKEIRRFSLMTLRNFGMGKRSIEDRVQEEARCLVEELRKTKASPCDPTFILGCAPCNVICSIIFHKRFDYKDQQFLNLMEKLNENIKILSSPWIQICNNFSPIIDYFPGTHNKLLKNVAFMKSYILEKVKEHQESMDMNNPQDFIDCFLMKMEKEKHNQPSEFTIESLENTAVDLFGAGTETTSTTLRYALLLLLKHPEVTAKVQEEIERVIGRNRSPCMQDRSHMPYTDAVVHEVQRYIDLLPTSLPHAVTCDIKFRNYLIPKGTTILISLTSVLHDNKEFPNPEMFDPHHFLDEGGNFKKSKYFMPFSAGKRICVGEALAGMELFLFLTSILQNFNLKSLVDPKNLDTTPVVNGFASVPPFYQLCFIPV
Calcium and integrin-binding protein 1 (Homo sapiens), sequence (Q99828 whole entry, looked up): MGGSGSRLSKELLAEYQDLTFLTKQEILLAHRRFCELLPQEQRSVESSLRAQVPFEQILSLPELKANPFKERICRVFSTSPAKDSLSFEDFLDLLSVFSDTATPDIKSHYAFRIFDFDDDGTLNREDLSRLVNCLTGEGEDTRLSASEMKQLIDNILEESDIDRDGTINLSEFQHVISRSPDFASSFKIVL
Cytochrome P450 2D6 (Homo sapiens), sequence (P10635 whole entry, looked up): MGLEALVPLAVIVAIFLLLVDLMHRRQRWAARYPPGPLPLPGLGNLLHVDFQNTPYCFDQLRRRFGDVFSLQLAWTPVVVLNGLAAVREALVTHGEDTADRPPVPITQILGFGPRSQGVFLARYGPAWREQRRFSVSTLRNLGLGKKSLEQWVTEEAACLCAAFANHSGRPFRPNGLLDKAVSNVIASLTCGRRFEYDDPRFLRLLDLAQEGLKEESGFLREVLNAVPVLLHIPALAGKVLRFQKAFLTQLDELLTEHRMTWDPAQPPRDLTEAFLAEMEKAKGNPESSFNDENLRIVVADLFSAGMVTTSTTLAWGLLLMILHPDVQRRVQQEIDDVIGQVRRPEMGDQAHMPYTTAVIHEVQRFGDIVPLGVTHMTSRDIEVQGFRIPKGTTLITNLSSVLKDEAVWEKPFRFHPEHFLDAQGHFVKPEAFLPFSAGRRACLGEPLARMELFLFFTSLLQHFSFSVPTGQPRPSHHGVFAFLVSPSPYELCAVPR
Cytochrome P450 3A4 (Homo sapiens), sequence (P08684 whole entry, looked up): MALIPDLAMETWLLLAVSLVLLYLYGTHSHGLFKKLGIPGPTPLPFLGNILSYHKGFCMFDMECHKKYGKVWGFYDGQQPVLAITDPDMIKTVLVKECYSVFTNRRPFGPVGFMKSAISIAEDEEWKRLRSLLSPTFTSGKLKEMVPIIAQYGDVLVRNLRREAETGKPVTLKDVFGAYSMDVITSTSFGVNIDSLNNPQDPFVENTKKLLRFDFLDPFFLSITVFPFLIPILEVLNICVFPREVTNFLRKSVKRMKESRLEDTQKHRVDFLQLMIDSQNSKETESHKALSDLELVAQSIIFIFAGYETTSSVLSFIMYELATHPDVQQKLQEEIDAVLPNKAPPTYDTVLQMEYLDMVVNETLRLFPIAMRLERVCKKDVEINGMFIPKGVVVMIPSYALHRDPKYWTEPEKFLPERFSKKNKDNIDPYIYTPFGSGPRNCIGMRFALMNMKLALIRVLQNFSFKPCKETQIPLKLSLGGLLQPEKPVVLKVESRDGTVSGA

For `CC(C)C(=O)OCc1cccc(OC(=O)[C@@H]2N3C(=O)[C@@H](NC(=O)Cc4ccccc4)[C@H]3SC2(C)C)c1`, the Potency entry in test [1], in test [2], in test [3] and in test [4] was “inactive” each time. In addition, the Potency in test [5] is 24.5 µM (active).
In the case of `CC(C)(Oc1ccc(Cl)cc1)C(=O)OCCCOC(=O)C(C)(C)Oc1ccc(Cl)cc1`, the Potency result in test [1], in test [2], in test [3] and in test [4] was “inactive” in each case. In test [5], the Potency was 7.76 µM (active).
For `Cn1c(=O)c2c(ncn2CC(=O)O)n(C)c1=O`, the Potency result in test [1], in test [2], in test [3], in test [4] and in test [5] was “inactive” in each case.
In the case of `C#CC(C)(CC)OC(=O)c1ccccc1C(=O)O` (stereo unspecified), the Potency entry in test [1], in test [2], in test [3], in test [4] and in test [5] was “inactive” throughout.
Regarding `CC(C)(C)NCC(O)COc1ccccc1OCC1CCCO1` (stereo unspecified), the Potency result in test [1], in test [2], in test [3] and in test [5] was “inactive” in each case. The Potency in test [4] was 6.17 µM (active).
As to `Cc1ccccc1C(=O)N1CC/C(=N\OS(=O)(=O)O)c2ccc(Cl)cc21`, the Potency result in test [1], in test [2], in test [3] and in test [4] was “inactive” throughout. For the same molecule, the Potency in test [5] was 8.71 µM (active).
For the molecule `Cc1c(F)cc2c(=O)c(C(=O)O)cn3c2c1CCC3C` (stereo unspecified), the Potency result in test [1], in test [2], in test [3], in test [4] and in test [5] was “inactive” each time.
As for `COc1ccccc1N1CCN(CC(O)COc2cc(OC)c(OC)c(OC)c2)CC1` (stereo unspecified), the Potency result in test [1], in test [2], in test [3] and in test [5] was “inactive” in each case.
Regarding `O=C(O)/C=C(\CC(=O)O)C(=O)O`, the Potency result in test [1], in test [2], in test [3] and in test [5] was “inactive” in each case.
With `[O-][n+]1cccc(/C(Cl)=N/OC[C@@H](O)CN2CCCCC2)c1`, the Potency result in test [1], in test [2], in test [3] and in test [5] was “inactive” each time.
For the molecule `C=CC[N+]1([C@H]2C[C@H]3[C@@H]4CC[C@H]5C[C@H](OC(C)=O)[C@@H](N6CCCCC6)C[C@]5(C)[C@H]4CC[C@]3(C)[C@H]2OC(=O)CC)CCCCC1`, the Potency result in test [1], in test [2], in test [3] and in test [5] was “inactive” throughout.
Turning to `CCOC(=O)NNc1nncc2ccccc12`, the Potency entry in test [1], in test [2], in test [3] and in test [5] was “inactive” each time.
As to `CC(C)Cc1ccc(C(C)C(=O)OCc2ccccn2)cc1` (stereo unspecified), the Potency result in test [1], in test [2] and in test [3] was “inactive” throughout. Besides, in test [5], the Potency was 9.77 µM (active).
Take `CC(=O)[C@H]1CC[C@H]2[C@@H]3C=CC4=CC(=O)CC[C@@]4(C)[C@@H]3CC[C@]12C`: the Potency result in test [1] and in test [2] was “inactive” each time. Besides, the Potency in test [4] is 15.5 µM (active).
Turning to `Nc1ccc(C(=O)N2CC3CC(CN(Cc4ccccc4)C3)C2)cc1`, the Potency entry in test [1], in test [2], in test [3] and in test [5] was “inactive” each time.
Consider `Cc1cc(CCCOc2c(C)cc(-c3noc(C(F)(F)F)n3)cc2C)on1`, for which the Potency entry in test [1], in test [2] and in test [3] was “inactive” each time. The Potency in test [5] is 19.5 µM (active).
As to `O=C1Cc2cc(Cl)ccc2N1`, the Potency entry in test [1], in test [2] and in test [3] was “inactive” throughout. Moreover, the Potency in test [5] is 11 µM (active).
Turning to `OCc1cccnc1`, the Potency entry in test [1], in test [2], in test [3], in test [6] and in test [5] was “inactive” each time.
`CCN1CCN(c2cc(-c3ccc(F)cc3)c3c(n2)CCCCCC3)CC1`: the Potency entry in test [1], in test [2], in test [3] and in test [5] was “inactive” throughout.
Regarding `CCC(=O)Oc1ccc2c(c1)CC[C@@H]1[C@@H]2CC[C@@]2(C)[C@H]1C[C@@H](OC(=O)CC)[C@@H]2OC(=O)CC`, the Potency result in test [1], in test [2] and in test [3] was “inactive” in each case. The Potency in test [5] was 8.71 µM (active).
Turning to `OCCc1ccccc1`, the Potency entry in test [1], in test [2], in test [3] and in test [5] was “inactive” each time.
Consider `CC1(C)O[C@@H]2C[C@H]3[C@@H]4CCC5=CC(=O)C=C[C@]5(C)[C@@]4(F)[C@@H](O)C[C@]3(C)[C@]2(C(=O)CO)O1`, for which the Potency entry in test [1], in test [2], in test [3] and in test [5] was “inactive” each time.
Regarding `CCCCCCCCCCCCCCCCCCNC(=O)OC1CCN(C(=O)OC[C@H](COC(=O)N(Cc2cccc[n+]2CC)C(=O)c2ccccc2OC)OC)CC1`, the Potency entry in test [1] and in test [2] was “inactive” throughout. In addition, the Potency in test [4] was 17.4 µM (active).
Take `CC(=O)OC/C=C(C)/C=C/C=C(C)/C=C/C1=C(C)CCCC1(C)C`: the Potency result in test [1], in test [2] and in test [3] was “inactive” each time. Besides, the Potency in test [5] was 15.5 µM (active).
As to `O=c1[nH]c(=O)n([C@H]2O[C@H](CO)[C@@H](O)[C@@H]2O)cc1/C=C\Br`, the Potency entry in test [1], in test [2], in test [3], in test [4] and in test [5] was “inactive” each time.
Take `CCOC(=O)c1ccc(NC(=O)CN2CCCCC2)cc1`: the Potency result in test [1], in test [2], in test [3] and in test [5] was “inactive” in each case.
